About 11,000 (3.5%) of roughly 310,000 compounds were called active. Where a call stands in place of a potency, no number is given. Inconclusive results (about 8%) are left out. This is one part of a sample in which actives are shown more often than they occur. Calls follow the shape of the dose curve; as a rule, active = well fitted inhibition curve with a large enough effect; inconclusive = small, poorly fitted or top-dose-only effect, or effect the other way; inactive = flat fitted curve, though single readings scatter.
Potency is read from the fitted curve at half-maximal effect.

This test in a line: VP16 counterscreen qHTS for inhibitors of ROR gamma transcriptional activity.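 Also: Gal4-VP16 expression switched on by copper sulfate through the metallothionein promoter; nearly all actives have a fitted effect of over 50% in size.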 Conditions: Drosophila S2 Gal4-VP16 UAS-luciferase, luminescence, 20 h; series mostly up to 53.6 µM. (In general: The purpose of a counterscreen is to sort out artefacts and off-target activity.)
Turning to `Cc1ccc(/C=N/NC(=O)Cn2nc(C)c(Br)c2C)o1`, the Potency result is “inactive”.
With `CCOC(=O)C1=C(O)CSC1=Nc1cccc(Cl)c1` the entry was “inactive”; with `O=C(Nc1ccc2c(c1)nc1n2CCCCC1)c1cc(S(=O)(=O)N2CCOCC2)ccc1Cl`, 12.6 µM (active); with `Cn1c(=O)c2c(nc(OCc3cccnc3)n2Cc2ccccc2)n(C)c1=O`, “inactive”.
As for `CCOC(=O)CSc1nnc(NC(=O)C2CC(=O)N(c3ccc(F)cc3)C2)s1` (stereo not given), the Potency entry was “inactive”.
Under `C=C(C)COc1ccc(-c2n[nH]c(C)c2-c2ccccc2)c(O)c1` stands 3.16 µM (active); under `COc1cccc(CC(=O)Nc2nc(-c3ccc(OC)c(OC)c3)cs2)c1`, “inactive”.
On to `COc1ccccc1N1CCN(S(=O)(=O)CCNC(=O)c2ccc(OC(C)C)cc2)CC1`, for which the Potency entry is “inactive”.
For the compound `COc1ccc(CNC(=O)c2c[nH]c3c(OC)cc(OC)cc3c2=O)cc1`, the Potency result was “inactive”.
With `CC(C)CNS(=O)(=O)c1ccc(CCC(=O)NCc2ccc(Cl)cc2)cc1` the entry was “inactive”.
Under `COc1cc(NC(=O)CN2C(=O)NC(C)(c3ccc(OC(F)F)cc3)C2=O)cc(OC)c1OC` (stereo not given) stands “inactive”; under `S=C(NCCC1=CCCCC1)Nc1ccccc1`, 5.62 µM (active).
Under `C=C(C)COc1ccc(-c2ncncc2-c2ccc(OC)cc2)c(O)c1` stands “inactive”; under `C/C(=N\NC(=O)Cc1ccc(Br)cc1)c1cccnc1`, “inactive”; under `CCOC(=O)c1c(NC(=O)c2ccc(S(=O)(=O)N(C)CC3CCCO3)cc2)sc2c1CC(C)(C)NC2(C)C` (stereo not given), “inactive”.
With `Cc1ccc(O)c(CNc2nc3ccccc3[nH]2)c1`, the Potency result is “inactive”.
With `C=CCc1ccccc1OCC(=O)N/N=C/c1ccccc1OCC` the entry was “inactive”.
Under `c1ccc2cc3c(NCCN4CCOCC4)ccnc3cc2c1` stands 12.6 µM (active); under `COc1ccc2ccccc2c1/C=N/NC(=O)c1cc(C)[nH]n1`, “inactive”.
With `COc1ccc(C)cc1N(C(=O)Cn1nnc(-c2ccc(C)o2)n1)C(C(=O)NC1CCCC1)c1ccncc1` (stereo not given) the entry was “inactive”; with `Cc1ccc(NC(=S)NCCc2ccc(Cl)cc2)c(C)c1`, 3.16 µM (active).
Take `O=C(CN1CCCC1)Nc1sc2c(c1C(=O)Nc1ccccc1)CCCC2`: the Potency was 10 µM (active).
With `COc1ccc(C(=O)COC(=O)Cn2cnc3c2c(=O)n(C)c(=O)n3C)c(OC)c1` the entry was “inactive”; with `O=C(c1cccnc1)N1CCN(S(=O)(=O)c2cccs2)CC1`, “inactive”.
Regarding `COc1ccc(-n2ncc3c(SCC(=O)NNC(C)=O)ncnc32)cc1`, the Potency result is “inactive”.
`CC(=O)c1c(C)oc2ccc(NS(=O)(=O)c3ccccc3)cc12`: the Potency entry is “inactive”.
Under `CN(C)CCCNC(=S)NCc1ccc(Cl)cc1` stands “inactive”; under `CN(CCOc1ccc(CC2SC(=O)NC2=O)cc1)c1ccccn1` (stereo not given), “inactive”.
With `C/C(=N\NC(=O)c1ccc2ccccc2c1)c1cccnc1` the entry was “inactive”; with `Cc1cccc(C(=O)NC(=S)N2CCN(c3ccc([N+](=O)[O-])cc3)CC2)c1`, 1 µM (active); with `C/C(=N/OC(=O)c1ccc(Br)cc1)c1ccc(C)cc1`, “inactive”.
Under `Cc1cccc(-n2c(C)cc(/C=N/NC(N)=S)c2C)c1` stands 2.82 µM (active); under `CC(C)CC(=O)c1c[nH]c(C(=O)NCc2ccccc2)c1`, “inactive”; under `Cc1ccc(C(=O)CCC(=O)N(C)CC(=O)Nc2c(Cl)cccc2Cl)cc1`, “inactive”.
For `O=C(N/N=C/c1cc([N+](=O)[O-])ccc1O)/C(=C\c1cccs1)NC(=O)c1ccccc1`, the Potency is 10 µM (active).
With `CCN1C(=NCC(C)C)N[C@@H](CCc2ccccc2)[C@H](C(=O)NCC(C)C)[C@H]1C` the entry was “inactive”; with `O=c1c([N+](=O)[O-])cc(C(F)(F)F)cn1Cc1cccc(Cl)c1`, “inactive”; with `COC(=O)c1ccc(CN2CCCC(C(=O)Nc3cccc(-n4cnnn4)c3)C2)cc1` (stereo not given), “inactive”.
With `Cc1cccc(OCc2ccc(C(=O)Nc3ccc(F)cc3)cc2)c1` the entry was “inactive”.
Take `COC(=O)c1ccc(NC(=S)Nc2cccc(C)n2)cc1`: the Potency is 7.08 µM (active).
In the case of `CCCCN1CCNC1=S`, the Potency entry is “inactive”.
For the compound `Cc1ccc2c(c1)N(CC(=O)N1CCOCC1)C(=O)CO2`, the Potency result is “inactive”.
With `COc1cc(/C=N/Nc2ccc(C)cc2)cc(Br)c1O` the entry was “inactive”; with `CC(C)C[C@@H](NC(=O)[C@H]1CCCN1C(=O)Cc1ccccc1)C(N)=O`, “inactive”.
For the compound `CC(C)(C)c1cc[n+](-c2[nH]c(=O)sc2/C=N/N=C(\[O-])c2ccccc2)cc1`, the Potency entry was “inactive”.
With `CC(Cc1cccs1)N(Cc1ccc(Cl)cc1)C(=O)c1ccncc1` (stereo not given) the entry was “inactive”.
With `C=C1C(=CC=C2CCC[C@@]3(C)[C@@H]2CC[C@H]3[C@H](C)CCCC(C)C)C[C@@H](O)C[C@@H]1O` the entry was “inactive”.
Under `O=C1CCN(CCc2ccccc2)CCN1CCOc1ccccc1` stands “inactive”; under `Cc1cccc(C(=O)Nc2ccc(Oc3cnccn3)cc2)c1`, “inactive”.
Consider `Cc1nc2c(c(=O)n1Cc1ccco1)c1nc3ccccc3nc1n2Cc1ccccc1`, for which the Potency result was “inactive”.
With `CCOC(=O)CCNC(=O)N1CCCC(C(=O)c2ccccc2SC)C1` (stereo not given) the entry was “inactive”.
Under `CCCCN=C1N/C(=C\c2ccco2)C(=O)N1c1ccccc1` stands “inactive”; under `CC1=C(C(N)=O)C(c2ccc3c(c2)OCO3)n2nc(-c3cccc(C)c3)nc2N1` (stereo not given), 20 µM (active); under `S=C(Nc1ccc(Cl)cc1Cl)N1CCCC1`, “inactive”.
Under `CC1CCCCC1NC(=O)c1cn(C)c2ccc(S(=O)(=O)N3CCOCC3)cc2c1=O` (stereo not given) stands “inactive”; under `C/C(=N\O)C1(C)N(O)C(C)(C)C(c2ccc(Br)cc2)=[N+]1[O-]` (stereo not given), “inactive”.
With `CCOC(CNC(=O)C1CCN(S(=O)(=O)c2ccc3nc4c(c(C(=O)O)c3c2)CC(C)CC4)CC1)OCC` (stereo not given), the Potency result was “inactive”.
With `N#C[C@]1(S(=O)(=O)c2ccccc2)C[C@@H]2ON=C(c3cccc(Br)c3)[C@@H]2C1` the figure was 11.2 µM (active); with `CN(CCNC(=O)c1cc2c(-c3ccccc3F)nn(C)c2s1)C1CCCCC1`, “inactive”; with `O=C(c1ccccc1)N1CCC(CC2CC(c3ccc(Cl)cc3)=NO2)(C(=O)NCC2CCCCC2)CC1` (stereo not given), “inactive”.
Under `O=C(C1CCN(Cc2ccc(Cl)cc2)CC1)N1CCN(Cc2ccc3c(c2)OCO3)CC1` stands “inactive”.
With `Cc1ccc(S(=O)(=O)Nc2ccc3ncccc3c2)cc1` the figure was 17.8 µM (active); with `COc1ccc(C(=O)Cc2cnn(-c3ccccc3)c2)c(O)c1`, “inactive”; with `CCc1cccc(OC2OC(CO)C(O)C(O)C2NC(C)=O)c1` (stereo not given), “inactive”.
Regarding `O=C(CCl)NNc1cccc(Cl)n1`, the Potency result was “inactive”.
Under `COc1cccc(NC(=O)CCc2nnc3ccc(N4CCC(C)CC4)nn23)c1` stands “inactive”; under `COc1cc(S(=O)(=O)Nc2ncn[nH]2)ccc1Cl`, “inactive”; under `CCOc1ccccc1NC(=S)N1CCN(c2cccc(C)c2C)CC1`, 4.47 µM (active).
Regarding `COc1cccc(/C=C2\Sc3ccc(C(=O)NCC4CCCO4)cc3N(C)C2=O)c1` (stereo not given), the Potency result is “inactive”.
Turning to `COc1ccc(NC(=O)CCCC(=O)c2ccccc2)cc1`, the Potency result is “inactive”.
Under `COCc1nc2ccccc2n1Cc1ccccc1Br` stands 5.62 µM (active); under `Cc1ccc(-n2nc3cc(Cl)c(NC(=O)c4ccco4)cc3n2)cc1`, “inactive”.
With `Cc1ccc(Nc2nc(-c3ccc(O)cc3O)cs2)nc1` the figure was 11.2 µM (active).
Under `O=S(=O)(ON(c1ccccc1)S(=O)(=O)c1ccccc1)c1ccccc1` stands “inactive”; under `COc1cccc(-c2coc3cc4oc(=O)c(CC(=O)O)c(C)c4cc23)c1`, “inactive”.
Take `Cc1cc2nc(-c3ccc(NC(=O)c4cccnc4)cc3)oc2cc1C`: the Potency result was “inactive”.
On to `O=c1c(-c2cccc(Cl)c2)c[nH]n1-c1ccccc1`, for which the Potency result is “inactive”.
Under `O=C(Nc1ccccc1)Nc1nc2ccccc2s1` stands “inactive”; under `Cc1cccc(NC(=S)NCc2ccc3[nH]c4c(c3c2)CCCC4)c1`, 7.08 µM (active).
With `c1ccc2c(Nc3ccncc3)nc(-c3ccc4c(c3)OCO4)nc2c1` the figure was 17.8 µM (active); with `NC(N)=Nc1nc(-c2ccccc2)c2cc(Cl)ccc2n1`, “inactive”.
Under `COc1ccc(-c2nnc3ccc(SCc4ccccc4)nn23)cc1` stands “inactive”; under `COc1ccc(NC(=O)CCCN2C(=O)C(c3ccccc3)Oc3cccnc32)cc1` (stereo not given), “inactive”; under `COc1ccc2[nH]c(C(=O)N/N=C/c3cc(OC)c(OC)c(OC)c3)cc2c1`, “inactive”.
In the case of `O=C(c1cccc(Cl)c1)N1CCN(Cc2ccccc2)CC1`, the Potency entry is “inactive”.
Under `COc1ccc(OC)c(NC(=O)c2ccc3c(c2)CCN3S(C)(=O)=O)c1` stands “inactive”; under `COc1ccccc1CNC(=O)c1ccc(N(C)S(=O)(=O)c2ccc(C)cc2)cc1`, “inactive”; under `CCCCC(C(=O)OCC(=O)c1ccc(OC)cc1)N1C(=O)c2ccccc2C1=O` (stereo not given), “inactive”.
For `O=C(O)COc1ccc(-c2nccc(-c3cccs3)n2)cc1`, the Potency is 15.8 µM (active).
Under `CN(C)C(=O)CCC(=O)N1CCCCC1C(=O)Nc1ccc(Oc2ccccc2F)cc1` (stereo not given) stands “inactive”; under `CC1CCCCN1C(=O)CCS(=O)(=O)Cc1ccccc1` (stereo not given), “inactive”; under `CC(=O)Nc1nc2ccccc2n1Cc1ccc(C)cc1`, 2.51 µM (active).
With `COc1cc(/C=N/Nc2nc3ccccc3s2)ccc1O` the entry was “inactive”.
With `O=C(C[C@H]1C(=O)N(c2ccc(F)c(F)c2)C[C@@H]1Cc1ccccc1)Nc1ccccc1` the entry was “inactive”; with `COC(=O)c1c(NC(=O)c2ccccc2F)sc2c1C(C(=O)OC)CC2` (stereo not given), “inactive”.
With `S=C(NCc1cccnc1)Nc1ccc(Cl)cc1Cl`, the Potency result was “inactive”.
With `COc1ccc(C2CC(=O)Nc3cc(C)c(C)cc32)c(OC)c1OC` (stereo not given) the entry was “inactive”; with `Cc1ccc(C(=O)CNc2ccc(F)cc2)cc1`, “inactive”; with `COc1ccc(C(=O)Nc2ccccc2C(=O)N/N=C/c2ccc(O)c(OC)c2)cc1`, 0.316 µM (active).
Under `Fc1ccc(/C=N/Nc2nc(-c3cccnc3)nc3ccccc23)cc1` stands “inactive”; under `CN(C)S(=O)(=O)c1ccc(C(=O)NCCN=C2NS(=O)(=O)c3ccccc32)cc1`, “inactive”; under `COc1ccc(CNC(=O)CN(C(=O)c2csnn2)c2cnc3ccccc3c2)cc1`, “inactive”.
Under `COc1ccc(-c2nnc(NC(=O)CS(=O)(=O)c3ccc(Cl)cc3)o2)c(OC)c1` stands “inactive”.
For `CCc1cccc(NC(=S)N(CCN(C)C)C2CCN(C(C)C)CC2)c1`, the Potency result is “inactive”.
Under `CC(=O)Nc1ccc(S(=O)(=O)N(C)c2nc3ccccc3nc2Cl)cc1` stands “inactive”; under `NS(=O)(=O)c1ccccc1NC(=O)c1c(O)c2ccccc2[nH]c1=O`, “inactive”.
Under `CCN(CC)c1ccc(/C=N/Nc2nc(C)cc(C)n2)c(O)c1` stands 4.47 µM (active).
Under `Cc1ccc(NC(=O)Nc2cccnc2)cc1` stands “inactive”.
In the case of `CCCCOc1ccc(C(C)(O)CCN2CCOCC2)cc1` (stereo not given), the Potency entry was “inactive”.
Under `COC(=O)C1[C@H]2SC(C)(C)C(C(=O)OC)N2C(=O)N1Cc1nc2ccccc2s1` (stereo not given in full) stands “inactive”.

The record behind these values is PubChem BioAssay AID2546 (National Center for Advancing Translational Sciences (NCATS), 2010).
